TDP1 cell CPT = growth inhibition of DT40 Tdp1-/-;hTDP1 cells with camptothecin (screen for TDP1 inhibitors); chicken DT40 Tdp1-/-;hTDP1 cells + 20 nM CPT, ATP luminescence, 48 h; Potency, µM (doses to about 46.2 µM), inactives show top-dose activity change, negative = growth inhibition, hits mostly inhibitors; 12% of 420,000 active; AID 686979; further: potency means the concentration at half of the fitted maximal effect; nearly all actives have a fitted effect of over 55% in size
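Chicken DT40 Tdp1-/- cells stably complemented with human TDP1 were seeded at 400 cells/well in medium containing 20 nM camptothecin, exposed to pin-transferred compounds, and grown at 37 °C for at least 48 hr. Viability was read as ATP luminescence.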
TDP1 cell noCPT = qHTS for Inhibitors of human tyrosyl-DNA phosphodiesterase 1 (TDP1): qHTS in cells in absence of CPT | Potency, µM (series often up to 46.2 µM), for inactives: at the top dose activity change, negative = growth inhibition, usual class: inhibitors | DT40 Tdp1-/- hTDP1 cells, no CPT, ATP luminescence, 48 h | AID 686978, 2013 | 15% of 420,000 active; further: potency means the concentration at half of the fitted maximal effect; nearly all actives have a fitted effect of over 55% in size
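Seeded 400 DT40-hTDP1 cells/well (vehicle DMSO, no 20 nM CPT); pinned compounds; ≥48 hr at 37 °C; CellTiter-Glo luminescence as viability measure.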
ELG1 DNA repair = blocks ELG1-dependent DNA repair in HEK293T cells; HEK293T ELG1-luciferase reporter, luminescence, 16 h; DNA damage induced by 5-fluorouridine; Potency, µM (titrated, usually from 46.1 µM), inactives show at the top dose activity change, negative = inhibition, hits mostly inhibitors; 2.3% of 330,000 active; further: potency means the concentration at half of the fitted maximal effect; nearly all actives have a fitted effect of over 55% in size
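Overnight (16 hr) co-exposure of 2,000 cells/well to 5-fluorouridine and compound at 37 °C preceded detection. Luciferase was quantified via ONE-Glo luminescence; loss of signal denotes inhibition.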
HT1080 IDH1KD tx = kills HT-1080 cells with IDH1 knockdown; HT-1080 IDH1 knockdown viability, ATP luminescence, 48 h; Potency, µM (highest dose often 46.1 µM), for the others: at the highest dose activity, negative = toxicity, actives largely listed as cytotoxic; 2% of 360,000 active; AID 686971;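 further: potency means the concentration at half of the fitted maximal effect; 0% = DMSO wells and -100% = cell-free medium wells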
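Viability of IDH1-knockdown HT-1080 fibrosarcoma cells was assessed by CellTiter-Glo after 48 h at 37 °C with titrated compound; concentration-effect curves were classified by fit quality and response size.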
HT1080NT lethal = kills 2HG-producing HT-1080-NT fibrosarcoma cells. HT-1080-NT fibrosarcoma viability, CellTiter-Glo ATP luminescence, 48 h. Potency, µM (top dose mostly 46.1 µM), for inactives: top-dose activity, negative = less viability, actives largely listed as cytotoxic. 1.6% of 360,000 active;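 further: NT is the 2HG producing partner of a matched IDH1 knockdown line; potency means the concentration at half of the fitted maximal effect; 0% = DMSO-treated cells and -100% = media-only wells without cells; nearly all actives have a fitted effect of over 55% in size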
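750 cells/well, RPMI + 5% FBS; 2 h settle, compound pin-transfer, 48 h at 37 degrees C. CellTiter-Glo 10 min RT, luminescence. Normalized to DMSO and media-only wells.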
IL1B secr inh = inflammasome signaling inhibition, IL-1 beta readout; THP-1 LPS/ATP IL-1B secretion, AlphaLISA, 16 h; hits give low values; activity change, % at 57.5 µM; 4.7% of 360,000 active; AID 743279; in the data active means activity change below about -50%; inconclusive means mostly about -30% to -49%
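Secreted IL-1B measured by AlphaLISA bead assay after 16 h compound exposure of THP-1 cells; compounds (final up to 57.5 uM) added 1 h before LPS (250 ng/mL) and ATP (1.25 mM) stimulation; lower signal means less secretion.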
Starred values were filed as active, the others as inactive. Rows were chosen to be rich in hits. Some 19% of all compounds tested hit in one or more screens of this group. Unless noted, the call rests on the fitted dose curve; in most records, active means well fitted curve in the direction sought with a large enough effect; inconclusive means small, poorly fitted or top-dose-only effect, or another doubt; inactive means no such curve, though single readings can be large; an effect the other way counts as inactive or inconclusive. Unless noted, on the % scale 0 is the no-effect control and ±100 the full control effect.

Results for COc1ccc(C)cc1NC(=O)C(=O)NCCc1csc2nc(-c3ccccc3F)nn12 ?
TDP1 cell CPT: -6%; TDP1 cell noCPT: -26%

How did O=C1NCCCN1C1OC(CO)C(O)C1O (stereo not drawn) do in these assays?
TDP1 cell CPT: 3%; TDP1 cell noCPT: -5%; HT1080 IDH1KD tx: 15%; HT1080NT lethal: 1%; IL1B secr inh: 9

What do the screens show for `O=C(O)c1cc(S(=O)(=O)N2CCCc3ccccc32)ccc1Cl`?
TDP1 cell CPT: -8%; TDP1 cell noCPT: 0%; ELG1 DNA repair: 9%; HT1080 IDH1KD tx: 4%; HT1080NT lethal: 15%; IL1B secr inh: 24

What do the screens show for `Cc1ccc(S(=O)(=O)N/N=C\c2ccccc2OCc2ccccc2)cc1`?
TDP1 cell CPT: inconclusive; TDP1 cell noCPT: 18µM*; ELG1 DNA repair: -4%; HT1080 IDH1KD tx: inconclusive; HT1080NT lethal: inconclusive; IL1B secr inh: -12

How did COC(=O)Nc1ccc2c(c1)N(C(=O)CCCl)c1ccccc1S2 do in these assays?
TDP1 cell CPT: -9%; TDP1 cell noCPT: -30%; ELG1 DNA repair: -1%; HT1080 IDH1KD tx: inconclusive; HT1080NT lethal: -15%; IL1B secr inh: -96*

What do the screens show for `Cc1cccc(-c2cc3nc4c(c(N5CCOCC5)n3n2)CCCC4)c1`?
TDP1 cell CPT: 18µM*; TDP1 cell noCPT: 23µM*; ELG1 DNA repair: inconclusive; HT1080 IDH1KD tx: inconclusive; HT1080NT lethal: inconclusive; IL1B secr inh: -26

How did O=C1NC[C@H](CCCCN2C[C@H](Cc3ccc(O)cc3)N(CCc3ccccc3)C(=O)C2=O)N(CCC2CCCCC2)C1=O do in these assays?
TDP1 cell CPT: 6%; TDP1 cell noCPT: -3%; HT1080 IDH1KD tx: 10%; HT1080NT lethal: 16%; IL1B secr inh: -9

What do the screens show for `O=C(CSc1nc2ccccc2c(=O)n1CCC(=O)N1CCCCC1)NCc1ccccc1`?
TDP1 cell CPT: inconclusive; TDP1 cell noCPT: -28%; ELG1 DNA repair: 15µM*; HT1080 IDH1KD tx: -4%; HT1080NT lethal: -3%; IL1B secr inh: -10

Results for CC(=NNC(=O)c1ccncc1)c1cccc(Cl)c1 ?
TDP1 cell CPT: 9%; TDP1 cell noCPT: -20%; HT1080 IDH1KD tx: 6%; HT1080NT lethal: 10%; IL1B secr inh: -15

How did CCOC(=O)Cn1c(=N)n(CCOc2ccc(Br)cc2)c2ccccc21 do in these assays?
TDP1 cell CPT: 23µM*; TDP1 cell noCPT: 16µM*; ELG1 DNA repair: -1%; HT1080 IDH1KD tx: -13%; HT1080NT lethal: 0%

What do the screens show for `O=C(c1ccc(CN2CCc3ccccc3C2)cc1)N1CCN(c2ccccc2)CC1`?
TDP1 cell CPT: 13µM*; TDP1 cell noCPT: inconclusive; ELG1 DNA repair: inconclusive; HT1080 IDH1KD tx: 2%; HT1080NT lethal: 4%; IL1B secr inh: 18

What do the screens show for `CCN1CCN(c2ncc(C(=O)Nc3cc(Cl)ccc3OC)c3ccccc23)CC1`?
TDP1 cell CPT: inconclusive; TDP1 cell noCPT: inconclusive; ELG1 DNA repair: 9%; HT1080 IDH1KD tx: inconclusive; HT1080NT lethal: -30%

Results for Cc1oc(-c2ccccc2Cl)nc1CS(=O)CC(=O)NCc1ccc2c(c1)OCO2 (stereo not drawn) ?
TDP1 cell CPT: -14%; TDP1 cell noCPT: -5%; ELG1 DNA repair: 5%; HT1080 IDH1KD tx: -1%; HT1080NT lethal: -3%; IL1B secr inh: -13

How did CN(C)Cc1csc(NC(=O)Nc2ccccc2C(C)(C)C)n1 do in these assays?
TDP1 cell CPT: inconclusive; TDP1 cell noCPT: -20%; HT1080 IDH1KD tx: 12%; HT1080NT lethal: -9%; IL1B secr inh: 0

How did CCOc1c(C)cnc2c1c(=O)n(Cc1ccc(Cl)cc1)c(=O)n2C do in these assays?
TDP1 cell CPT: -15%; TDP1 cell noCPT: -10%; ELG1 DNA repair: 4%; HT1080 IDH1KD tx: -14%; HT1080NT lethal: 0%; IL1B secr inh: 46
